Inconclusive results are not listed. Values without a mark were called inactive. Active and inactive are the calls of the source. Calls follow the shape of the dose curve; as a rule, active = well fitted curve in the direction sought with a large enough effect; inconclusive = small, poorly fitted or top-dose-only effect, or another doubt; inactive = no such curve, though single readings can be large; an effect the other way counts as inactive or inconclusive.

One assay concerns CRL-7250. Nature of the assay: Cytotoxic Profiling of Annotated Libraries Using Quantitative High-Throughput Screening (AID 1296008). Also: nearly all actives have a fitted effect of over 60% in size. Also: potency is read from the fitted curve at half-maximal effect. As to max response: % is scaled to controls: 0 for no effect and ±100 for the full control effect. The settings on record: Five cell lines viability, CellTiter-Glo ATP luminescence, 48-72 h; max response: hits give low values. Put shortly: (§1)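 Cytotoxicity was measured as CellTiter-Glo ATP luminescence, read after 10 min at room temperature. Compound treatment of the cells lasted 48 or 72 hr at 37 degrees Celsius in a qHTS format.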

The test system of assay [1] is HaCat. The description is as above. To be noted: Five cell lines viability, CellTiter-Glo ATP luminescence, 48-72 h; max response: hits give low values. The gist of the method:
as §1

The test system of the next assay is KB-3-1. The description is as above. The settings on record: Five cell lines viability, CellTiter-Glo ATP luminescence, 48-72 h; max response: hits give low values. The gist of the method:
as §1

The subject of another assay is C33A. Nature of the assay: Primary qHTS to identify gynecologic anti-cancer compounds using libraries of approved drugs and bioactive compounds (AID 1345084). Also: % is scaled to controls: 0 for no effect and ±100 for the full control effect; nearly all actives have a fitted effect of over 55% in size. The settings on record: Gynecologic cancer cell panel viability, ATPlite luminescence, 48 h; series mostly up to 57.5 µM. Put shortly:
(§2)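 Five-concentration response, 48 h; readout is ATP-driven luciferase luminescence.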

For another assay, the system named is CAOV3. The description is as above. The settings on record: Gynecologic cancer cell panel viability, ATPlite luminescence, 48 h; series mostly up to 57.5 µM. The gist of the method:
as §2

The subject of a further assay is CASKI. Described as above. The settings on record: Gynecologic cancer cell panel viability, ATPlite luminescence, 48 h; series mostly up to 57.5 µM. The gist of the method:
as §2

The next assay has as its system Es-2. Described as above. The settings on record: Gynecologic cancer cell panel viability, ATPlite luminescence, 48 h; series mostly up to 57.5 µM. The gist of the method: as §2
The next assay relates to HeLa. The description is as above. To be noted: Gynecologic cancer cell panel viability, ATPlite luminescence, 48 h; series mostly up to 57.5 µM. Put shortly:
as §2

For a further assay, the system named is Hek293T. The description is as above. To be noted: Gynecologic cancer cell panel viability, ATPlite luminescence, 48 h, control line for the selectivity index; series mostly up to 57.5 µM. Put shortly:
as §2

For another assay, the system named is JEG-3. The description is as above. To be noted: Gynecologic cancer cell panel viability, ATPlite luminescence, 48 h; series mostly up to 57.5 µM. The gist of the method: as §2
The next assay relates to OV90. The assay is described as above. To be noted: Gynecologic cancer cell panel viability, ATPlite luminescence, 48 h; series mostly up to 57.5 µM. Put shortly:
as §2

Another assay relates to PA-1. The description is as above. To be noted: Gynecologic cancer cell panel viability, ATPlite luminescence, 48 h; series mostly up to 57.5 µM. The gist of the method:
as §2

For assay [2], the system named is HACAT. Briefly: qHTS assay to identify novel small-molecules to repurpose for Merkel cell carcinoma treatment (AID 1296009). Also: nearly all actives have a fitted effect of over 60% in size. The settings on record: MCC and control cell lines, CellTiter-Glo viability, 72 h; at 44.8 µM (top of the series) unless noted. Put shortly:
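Cell viability measured by CellTiter-Glo following 72 hr compound treatment at 37 degree celsius, with NPC and MIPE libraries tested in 8- and 11-point concentration series.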

In the case of `COc1ccc(C2(CNC(=O)c3ccc(NC(=O)c4ccco4)cc3)CCOCC2)cc1`, the max response in the assay on CRL-7250 was -30.6%; in the assay with HaCat [1], -26.6%; in the assay with KB-3-1, 8.83%. In addition, the Potency result in the assay on C33A, with CAOV3, in the assay with CASKI, with Es-2, with HeLa and in the assay on Hek293T was “inactive” each time. The Potency entry in the assay with JEG-3, with OV90 and in the assay on PA-1 was “inactive” in each case.

In the case of `CCOC(=O)c1cnn(-c2ccccc2)c1NC(=O)c1cc2nc(-c3ccco3)cc(C(F)(F)Cl)n2n1`, the results for the max response in the assay with CRL-7250, in the assay with HaCat [1] and with KB-3-1 were -4.16%, 3.78% and 6.18%, respectively. Further, the Potency entry with C33A, in the assay on CAOV3, with CASKI, in the assay with Es-2, in the assay on HeLa and with Hek293T was “inactive” each time. The Potency result in the assay with JEG-3, in the assay on OV90 and in the assay on PA-1 was “inactive” each time.

With `Cc1cnn(-c2ccccc2)c1NC(=O)COCc1ccccc1`, the max response in the assay with CRL-7250 was -16.8%; in the assay on HaCat [1], 3.62%; in the assay with KB-3-1, 3.83%. Moreover, the Potency entry with C33A, in the assay with CAOV3, in the assay on CASKI, in the assay on Es-2, with HeLa and in the assay with Hek293T was “inactive” throughout. For the same compound, the Potency result in the assay with JEG-3, in the assay on OV90 and with PA-1 was “inactive” throughout.

Turning to `C=C1C(=O)OC2CC(C)C(CCC(C)=O)=CCC12` (configuration not stated), the max response with CRL-7250 was -28.7%; in the assay with KB-3-1, -13.7%. The outcome in the assay on HaCat [1] and with HACAT [2] was inactive. Also, the Potency entry in the assay with C33A, with CAOV3, with CASKI, in the assay on Es-2, with HeLa and in the assay with Hek293T was “inactive” throughout. Besides, the Potency result in the assay on JEG-3, with OV90 and in the assay on PA-1 was “inactive” each time.

On to `NCC(CNc1nc(Nc2cccc(NC(=O)N3CCCC3)c2)ncc1I)C(=O)c1cccs1` (configuration not stated), for which the max response with CRL-7250 was -26%. Besides, the compound was called inactive in the assay on HaCat [1] and in the assay on HACAT [2]. In addition, the Potency with KB-3-1 was 11.6 µM (active). For the same compound, the Potency entry in the assay on C33A, in the assay on CASKI, in the assay on Es-2, with HeLa, in the assay with Hek293T and in the assay on JEG-3 was “inactive” each time. The Potency result in the assay with OV90 and in the assay on PA-1 was “inactive” throughout.

`C=C1C(=O)OC2/C=C(\C)CC/C=C(\C=O)C(OC)C(OC(=O)C(C)CC)C12` (configuration not stated): the max response is -23.9% in the assay on CRL-7250 and -2.57% with KB-3-1. The call with HaCat [1] and in the assay with HACAT [2] was inactive. The Potency result with C33A, in the assay with CAOV3, in the assay on CASKI, with HeLa, in the assay with JEG-3 and in the assay on OV90 was “inactive” each time. Further, in the assay on PA-1, the Potency result is “inactive”.

For `Cc1cc(CS(=O)(=O)c2ccccc2)cc(OCc2ccc(CN3CCCC3CO)cc2)c1` (configuration not stated), the values for the max response in the assay with CRL-7250 and with KB-3-1 were 4.21% and -16.6%, respectively. In addition, the result in the assay on HaCat [1] and in the assay with HACAT [2] was inactive. For the same compound, the Potency result with C33A, in the assay on CAOV3, in the assay with CASKI, with Es-2, in the assay with HeLa and with Hek293T was “inactive” in each case. For the same compound, the Potency result in the assay with JEG-3 and with PA-1 was “inactive” throughout.

`CC(C)(C)C1CCN(C(=O)n2ncc(C(O)(c3ccccc3)c3ccccc3)n2)CC1`: the result in the assay with CRL-7250 was inactive. Further, the max response was -7.63% in the assay on HaCat [1] and -15.2% in the assay on KB-3-1. In addition, the Potency entry with C33A, in the assay on CAOV3, in the assay on CASKI, in the assay on Es-2, with HeLa and in the assay with Hek293T was “inactive” in each case. Also, the Potency result in the assay on JEG-3, with OV90 and in the assay with PA-1 was “inactive” throughout.

In the case of `CN(C)c1cccc(Oc2cnc(Nc3cccc(O)c3)nc2)c1`, the max response in the assay on CRL-7250 is 4.02%. Also, the result in the assay on HaCat [1], in the assay with KB-3-1 and with HACAT [2] was inactive. Besides, the Potency entry in the assay with C33A, with CAOV3, in the assay on HeLa, in the assay with Hek293T, with JEG-3 and in the assay with OV90 was “inactive” in each case. In the assay with PA-1, the Potency entry is “inactive”.

Regarding `COc1cc(-c2cn(C3CCc4c(F)cccc4N(CC(F)(F)F)C3=O)nn2)ccc1-n1cnc(C)c1` (configuration not stated), the max response was -13.5% with CRL-7250, -32.4% in the assay with HaCat [1] and -16.9% in the assay with KB-3-1. The Potency entry in the assay with C33A, in the assay with CAOV3, with CASKI, in the assay with Es-2, in the assay on HeLa and with Hek293T was “inactive” throughout. Besides, the Potency entry in the assay with JEG-3, in the assay on OV90 and with PA-1 was “inactive” throughout.

On to `COc1ccc2nccc(C(=O)CC[C@@H]3CCN(CC#Cc4cc(F)cc(F)c4F)C[C@@H]3C(=O)O)c2c1`, for which the max response in the assay on CRL-7250 is -3.43%; in the assay with KB-3-1 it was 5.2%. Also, the call in the assay with HaCat [1] and in the assay with HACAT [2] was inactive. Besides, the Potency result in the assay with C33A, in the assay with CAOV3, with CASKI, in the assay on Es-2, in the assay on HeLa and with Hek293T was “inactive” each time. In addition, the Potency entry in the assay with JEG-3, with OV90 and in the assay on PA-1 was “inactive” in each case.

`COc1ccccc1OCCN1CC(COc2cccc3[nH]c4ccccc4c23)OCC1=O` (configuration not stated): the compound was called inactive in the assay on CRL-7250, in the assay on HaCat [1] and in the assay with HACAT [2]. Moreover, the max response with KB-3-1 was -7.07%. In addition, the Potency result in the assay with C33A, with CAOV3, in the assay on CASKI, with Es-2, with HeLa and with Hek293T was “inactive” each time. In addition, the Potency result with JEG-3, in the assay with OV90 and with PA-1 was “inactive” each time.

Take `C=CC(=O)N1CCCC(n2nc(-c3ccc(Oc4ccccc4)cc3)c3c(N)ncnc32)C1` (configuration not stated): the max response in the assay on CRL-7250 was 3.87%; in the assay on KB-3-1, -21.4%. Moreover, the Potency in the assay with HaCat [1] was 1.3 µM (active). In addition, the Potency entry in the assay with C33A, in the assay with CAOV3, in the assay on Es-2, in the assay with HeLa, in the assay on Hek293T and with JEG-3 was “inactive” each time. The Potency entry in the assay with OV90 was “inactive”.

Consider `C=C1C(=O)O[C@@H]2/C=C(\C)CC/C=C(/C=O)[C@H](OC)[C@@H](OC(=O)C(C)C)[C@@H]12`, for which the max response in the assay on CRL-7250 is 2.09%. Also, the result in the assay on HaCat [1], in the assay on KB-3-1 and in the assay with HACAT [2] was inactive. For the same compound, the Potency entry in the assay on C33A, in the assay on CAOV3, in the assay on CASKI, with HeLa, in the assay on JEG-3 and with PA-1 was “inactive” in each case.

`COc1ccc(-c2c(C)nn3c(NCCN4CCOCC4)cc(C)nc23)cc1OC`: the max response is -19% with CRL-7250 and -11.4% in the assay on HaCat [1]. Further, in the assay with KB-3-1, the compound was classed as inactive. Further, the Potency entry in the assay with C33A, with CAOV3, in the assay with CASKI, with Es-2, in the assay with HeLa and with Hek293T was “inactive” in each case. Moreover, the Potency result with JEG-3, in the assay on OV90 and in the assay on PA-1 was “inactive” throughout.

These data come from PubChem BioAssay (NCATS).
